Assay in all cases: NCI-60 one-dose screen, 48 h (100 = growth as untreated, 0 = no growth, -100 = all killed)
Settings in all cases: 10 µM unless noted

Experiment [1] relates to T-47D breast.
Experiment [2] has as its system MDA-MB-435 melanoma.
Experiment [3] concerns SW-620 colon.
The test system of experiment [4] is MCF7 breast.
Experiment [5] concerns HCC-2998 colon.
Experiment [6] has as its system KM12 colon.
Experiment [7] concerns HCT-116 colon.

The panel holds about 83,000 compounds, 20% with a hit somewhere; the sample as a whole holds those more often.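 Interpretation: 100, growth as untreated; towards 0, rising growth inhibition; 0, no net growth; 0 to -100, cell death. Compounds scoring below 10 were considered active.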 Unmarked numbers belong to inactive results. The source made the active and inactive calls.

`CCOC(=O)c1ccc(NC(=O)Nc2nccs2)cc1`: the growth is 57.3% in experiment [1]; 5.34% (active) in experiment [2]; 16.5% in experiment [3]; 0.495% (active) in experiment [4]; -27.7% (active) in experiment [5]; -33.3% (active) in experiment [6].
On to `Cc1ccc([N+](=O)[O-])c(C)n1`, for which the growth in experiment [1] was 102%; in experiment [2], 99.8%; in experiment [3], 99.5%; in experiment [4] it was 96.2%; in experiment [7], 104%; in experiment [5] it was 103%. Also, in experiment [6], the growth was 107%.
As to `NC(CSSCC(N)C(=O)O)C(=O)O` (stereo unspecified), the growth in experiment [1] was 54.7%; in experiment [2], -15.1% (active); in experiment [3] it was 21.7%; in experiment [4] it was 20.4%; in experiment [7], 18.6%; in experiment [5] it was 9.17% (active). For the same compound, in experiment [6], the growth was 8.65% (active).
Turning to `C=CC(=O)OC1CCC(C(C)(C)CC)CC1` (stereo unspecified), the growth in experiment [1] was 112%; in experiment [2], 103%; in experiment [3], 107%; in experiment [4], 96%; in experiment [7] it was 104%; in experiment [5], 110%. Besides, the growth in experiment [6] was 106%.
Take `COc1ccc(Br)c2c1C(=O)CC2`: the growth in experiment [1] is 133%; in experiment [2], 116%; in experiment [3], 123%; in experiment [4], 107%; in experiment [7], 108%; in experiment [5] it was 113%. The growth in experiment [6] is 117%.
Turning to `O=C(OCC1CCCO1)c1ccc([N+](=O)[O-])cc1` (stereo unspecified), the growth in experiment [1] is 84.8%; in experiment [2] it was 109%; in experiment [3] it was 91.8%; in experiment [4], 95.6%; in experiment [7], 103%; in experiment [6], 109%.
For `CN1C(=O)NC(c2ccc(Cl)cc2)(c2ccc(Cl)cc2)C1=O`, the growth in experiment [1] is 94.2%; in experiment [2] it was 97.3%; in experiment [3], 103%; in experiment [4] it was 102%; in experiment [7], 88.2%; in experiment [5], 101%. Moreover, the growth in experiment [6] is 87.9%.
For the compound `O=Cc1ccc(Cl)c(Cl)c1`, the growth was 115% in experiment [1]; 110% in experiment [2]; 118% in experiment [3]; 98.4% in experiment [4]; 107% in experiment [7]; 97.2% in experiment [5]. In experiment [6], the growth is 113%.
Consider `Cc1cc(C(=O)c2ccccc2)cc(C)c1O`, for which the growth in experiment [1] is 95.6%; in experiment [2], 101%; in experiment [3], 97.4%; in experiment [4] it was 93.8%; in experiment [7], 84.5%; in experiment [5], 102%. Also, in experiment [6], the growth is 99.6%.
As to `CCOc1ccccc1NC(=O)CCl`, the growth in experiment [1] was 75.3%; in experiment [2], 83.9%; in experiment [3] it was 98.4%; in experiment [4] it was 46.6%; in experiment [7] it was 75.8%; in experiment [5] it was 110%. For the same compound, the growth in experiment [6] is 97.1%.
For the compound `S=C(Sc1ccc(Cl)cc1)Sc1ccc(Cl)cc1`, the growth in experiment [1] was -1.08% (active); in experiment [2], 19.6%; in experiment [3] it was -68% (active); in experiment [4], 24%; in experiment [7] it was -68.4% (active); in experiment [5], 24.1%. Further, the growth in experiment [6] is 41%.
For the compound `CN(C)c1ccc2c(N(C)C)cc(N(C)C)nc2c1`, the growth in experiment [1] is 56%; in experiment [2], 80.2%; in experiment [3], 51.6%; in experiment [4] it was 13.9%; in experiment [7], 48.1%; in experiment [5], 118%. For the same compound, the growth in experiment [6] was 78.3%.
As for `CCOC(=O)CO`, the growth was 97.7% in experiment [1]; 104% in experiment [2]; 110% in experiment [3]; 97.5% in experiment [4]; 102% in experiment [7]; 103% in experiment [5]. In addition, the growth in experiment [6] was 109%.
As for `NC(=S)c1c(N)n(C2OC(CO)C(O)C2O)c2ncnc(N)c12` (stereo unspecified), the growth in experiment [1] was -48.2% (active); in experiment [2], -46.6% (active); in experiment [3], -18.3% (active); in experiment [4], -11.6% (active); in experiment [7], 5.32% (active); in experiment [5] it was 3.23% (active). The growth in experiment [6] is -6.52% (active).
As for `C=CCC(OC(C)=O)c1ccc(C(C)C)cc1` (stereo unspecified), the growth was 115% in experiment [1]; 124% in experiment [2]; 107% in experiment [3]; 113% in experiment [4]; 110% in experiment [7]; 114% in experiment [6].
`Cc1ccc2nc(N)nnc2c1`: the growth was 108% in experiment [1]; 106% in experiment [2]; 95.1% in experiment [3]; 104% in experiment [4]; 108% in experiment [7]; 103% in experiment [5]. For the same compound, the growth in experiment [6] is 103%.
As to `O=Cc1c(O)c2ccccc2[nH]c1=O`, the growth was 106% in experiment [1]; 118% in experiment [2]; 93.8% in experiment [3]; 95.7% in experiment [4]; 89.4% in experiment [7]; 139% in experiment [6].
Regarding `Nc1cccc2cccc(O)c12`, the growth in experiment [1] is 102%; in experiment [2], 108%; in experiment [3], 67.4%; in experiment [4], 79.9%; in experiment [7], 78.8%; in experiment [5] it was 95.8%. The growth in experiment [6] was 128%.
With `Nc1ncnc(Nc2ccccc2)n1`, the growth in experiment [1] was 96.3%; in experiment [2], 107%; in experiment [3], 101%; in experiment [4] it was 101%; in experiment [7] it was 118%; in experiment [6], 120%.
As to `O=C(CCl)Oc1ccc([N+](=O)[O-])cc1`, the growth in experiment [1] is 105%; in experiment [2] it was 107%; in experiment [3], 113%; in experiment [4], 99.5%; in experiment [7], 110%; in experiment [5] it was 102%. Moreover, the growth in experiment [6] was 107%.
For `Cc1ccc2nc(-c3ccc(N=Cc4ccccc4O)cc3)sc2c1`, the growth in experiment [1] was 69%; in experiment [2], 105%; in experiment [3], 97.8%; in experiment [4], 77.1%; in experiment [7] it was 79.2%; in experiment [6], 99.2%.

Source of the values: PubChem BioAssay (NCI).
